Source: PubChem
An excerpt weighted towards active compounds, which were near 1.7% of everything screened.
PABP polyA inh: PABP poly(A) RNA binding inhibitors, primary screen, biochemical, fluorescence polarization, uHTS; Polyadenylate-binding protein 1 (Homo sapiens), P11940; calls only at 35 µM; 290,000 compounds, 1% hits; AID 2014, 2009;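 further: calls also rest on retests at 20 µM and on dose response follow-up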
PABP1 MLLE inh: inhibitors of PABP1 MLLE–PAM2 peptide binding, primary screen, biochemical, fluorescence polarization, FITC-PAM2, GST-MLLE; inhibition, % at 20 µM; Polyadenylate-binding protein 1 (Homo sapiens), P11940; 360,000 compounds, 0.36% hits; AID 588489, 2011; in the data active means inhibition above about 35%, passing the limit was not always enough
eIF4E 4G PPI: eIF4E–eIF4G protein interaction inhibitors, primary screen, biochemical, uHTS, TR-FRET, eIF4GI fragment; TR-FRET eIF4E-eIF4GI(517-606) binding, 2 h; AID 782, 2007; inhibition, % at 21.7 µM; 220,000 compounds, 0.37% hits;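 active means inhibition above about 30%, limit read from the data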
eIF4H inh: human eIF4H binding inhibitors, primary screen, translation initiation inhibitor project, biochemical, uHTS, fluorescence polarization; inhibition, % at 35 µM; 290,000 compounds, 0.94% hits; eIF4H fluorescence polarization binding assay; Eukaryotic translation initiation factor 4H (Homo sapiens), Q15056; AID 2012, 2009;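 further: calls also rest on retests at 20 µM and on dose response follow-up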
EBV gp42 block: Epstein-Barr virus gp42 inhibitors, primary screen, biochemical, uHTS, fluorescence polarization; inhibition, % (tested at 21.74 µM); Fluorescence polarization binding assay, mP read-out; Glycoprotein 42 (Epstein-Barr virus (strain AG876)), Q1HVG2; 220,000 compounds, 0.42% hits; in the data active means inhibition above about 50%
Hits are given with their value; 0 = inactive; ? = inconclusive; - = not tested or not shown; + = active, no number; [ ] = remark or other dose. Unless noted, how the calls were made is not given here.

SMILES | PABP polyA inh | PABP1 MLLE inh | eIF4E 4G PPI | eIF4H inh | EBV gp42 block
O=C(CCCN1C(=O)/C(=C\c2ccco2)SC1=S)Nc1ccc2ccccc2c1 | + | 0 | 0 | 78 | 0
Cc1cc(NC(=O)CSc2nc(=O)cc(N)n2-c2ccc(Cl)cc2)no1 | 0 | 0 | 0 | 0 | 0
O=C1/C(=C\c2ccco2)NC(=S)N1c1ccccc1 | + | 0 | 0 | 0 | 0
O=C(CSc1ccc(-c2ccccn2)nn1)c1ccc([N+](=O)[O-])cc1 | 0 | 0 | 0 | 0 | 0
CCOc1ccc(-c2ccc(/C=C3/C(=N)N4C=CSC4=NC3=O)o2)c([N+](=O)[O-])c1 | 0 | 0 | 0 | ? | 0
COc1ccc2c3c(cccc13)C(=O)N(O)C2=O | 0 | 40 | 0 | 0 | 75
Cc1cc(C(=O)CSc2nc3ccccc3o2)c(C)n1C1CC1 | + | 0 | 0 | 88.1 | 0
Cn1c(=O)oc2cc(S(=O)(=O)NCc3ccncc3)ccc21 | + | 0 | 0 | 71.5 | 0
O=c1[nH]nc(CNc2ccc(C(F)(F)F)cc2)c2ccccc12 | 0 | 0 | 0 | 0 | 0
O=C(N/N=C/c1ccc([N+](=O)[O-])o1)c1cn2ccc3ccccc3c2n1 | + | 0 | 0 | 82 | 0
Cc1cccc(NC(=O)CCS(=O)(=O)c2cccc3nsnc23)c1C | 0 | 0 | 0 | 0 | 0
COC(=O)/C=C1/S/C(=N/N=C/c2ccco2)NC1=O | 0 | 0 | 0 | 0 | 0
N#Cc1c(SCC(=O)Nc2ccc(C(F)(F)F)cc2)sc2c(O)cc(=O)[nH]c12 | 0 | 0 | - | 0 | -
O=C(CS(=O)CC(=O)N(CC(=O)NC1CCCC1)c1ccccc1F)Nc1ccc(F)cc1 (configuration not stated) | 0 | 0 | - | 0 | -
Cc1ccccc1C(=O)NN(C)c1nc2ccccc2nc1C(F)(F)F | 0 | 0 | 0 | 0 | 0
COc1ccccc1NC1=C(Cl)C(=O)N(c2ccccc2)C1=O | 0 | 0 | 0 | 0 | 0
O=C(O)CSc1c2ccccc2cc2ccccc12 | 0 | 38 | - | 0 | -
Cc1ccccc1-n1c(=O)cc(N2CCc3ccccc3C2)[nH]c1=O | + | 0 | 0 | 79 | 0
S=C1CCSc2ccc(Cl)cc2N1 | 0 | 0 | 0 | 0 | 0
CCN(CC(=O)Nc1ccc(OC)cc1)C(=O)CSCc1c(C)noc1C | - | 158 | - | - | -
O=c1[nH]nc(CNc2ccc(O)cc2)c2ccccc12 | + | 0 | 0 | 59.0 | 0
C[C@@H]1COC(=O)[C@H](CC(=O)OC(C)(C)C)C/C=C\C[C@@H](CC(=O)N[C@H](CO)Cc2ccccc2)C(=O)N1 | - | 0 | - | - | -
S=c1[nH]nc(-c2ccc(Cl)cc2)n1/N=C/c1cccs1 | 0 | 0 | 95 | 0 | 0
Cn1c(=O)n(C)c2cc([N+](=O)[O-])c(N3CCN(C(=O)c4cccc(Cl)c4)CC3)cc21 | + | 0 | 0 | + | 0
Cc1cc(C)nc(NC2=NCCN2C(=S)Nc2ccc(C)c(C)c2)n1 | 0 | 0 | 0 | 0 | 0
SMILES | PABP polyA inh | PABP1 MLLE inh | eIF4E 4G PPI | eIF4H inh | EBV gp42 block
CN(CC(=O)Nc1ccccc1C(F)(F)F)C(=O)CSCc1ccccc1 | - | 0 | - | - | -
N#C/C(=C/c1cccn1-c1cccc(C(=O)O)c1)c1ccc(Cl)cc1 | + | 0 | 0 | 0 | 0
COc1ccc(OC)c(NC(=O)CSc2sc3c(O)cc(=O)[nH]c3c2C#N)c1 | 0 | 0 | - | 0 | -
CS(=O)(=O)N(CC(=O)NC1CCCC1)C1CCCCC1 | 0 | 0 | 0 | 0 | 0
Cc1cccc(CCNC(=O)CCS(=O)(=O)c2cc3c(cc2Cl)NC(=O)CO3)c1 | 0 | 0 | - | 0 | -
O=CN1CCN(C=O)C(O)C1O (configuration not stated) | - | 0 | - | - | -
Cc1cc(C)n2c(SC/C(O)=C(\C#N)c3nc4ccccc4[nH]3)nnc2n1 | + | 0 | 0 | 80 | 67
O=C(O/N=C1\C(=O)N(c2ccccc2)c2ccccc21)C1CC1 | 0 | 0 | 0 | + | 0
CCOCC(=O)Nc1nc2ccc(OCC)cc2s1 | 0 | 0 | 0 | 0 | 0
CCCCOC(=O)N1CCOCCOCCN(C(=O)OCCCC)CCOCCOCC1 | 0 | 0 | 0 | 0 | 0
CCN(CC)c1nc2cc(OC)ccc2cc1C#N | + | 0 | 0 | ? | 0
O=Cc1c[nH]c2ccc(S(=O)(=O)N3CCCCC3)cc12 | - | 0 | - | - | -
Cc1ccc(-n2c(C)cc(/C=N/Nc3ccc([N+](=O)[O-])cn3)c2C)cc1 | 0 | 0 | 34.7[fluorescence artefact?] | 0 | 0
Clc1cccc(N/N=C/c2ccc(N3CCOCC3)s2)c1 | 0 | 0 | 0 | 0 | 0
Cc1ccc2c(c1)sc(C)[n+]2CCCS(=O)(=O)[O-] | 0 | 47.6 | 0 | 0 | 0
CC(/C=C/c1ccco1)=N\NC(=O)CNc1cccc(C)c1 | + | 0 | 0 | 95 | 0
COc1ccc(-n2c(SCC(=O)Nc3cccc(S(N)(=O)=O)c3)nc3ccccc3c2=O)cc1OC | 0 | 0 | 0 | 0 | 0
CC(C)CN1C=C2C(=O)C(C)(OC(=O)C3CCCC3)C(=O)C=C2C=C1c1ccsc1 (configuration not stated) | + | 0 | 0 | 0 | 0
CCCCC1(C(=O)OCC)CC(CN2CCOCC2)OC1=O (configuration not stated) | + | 0 | 0 | + | 0
Cc1ccc(/C=C2\CCC3=C2OC(N)=C(C#N)C3c2ccc(C)cc2)cc1 (configuration not stated) | ? | 0 | 0 | ? | 57.8
Cc1cc(C)nc(SCc2ccc(C(=O)N/N=C/c3cccc(O)c3O)cc2)n1 | + | 0 | 0 | 97 | 0
O=C(Nc1ccccc1Cl)c1ccc2ccccc2c1 | 0 | 0 | - | 0 | -
CCc1nnc(NS(=O)(=O)c2ccc(NC(=S)NC(=O)c3ccc(F)cc3)cc2)s1 | 0 | 0 | 0 | 0.6 | 0
CCCCn1c2nc3ccccc3nc2c2c(=O)n(-c3ccccc3)cnc21 | 0 | 0 | 0 | 0 | 0
S=c1[nH]nc(-c2ccco2)n1/N=C/c1ccc(Cl)cc1 | 0 | 0 | 33 | 0 | 0
SMILES | PABP polyA inh | PABP1 MLLE inh | eIF4E 4G PPI | eIF4H inh | EBV gp42 block
Cc1ccnc(NS(=O)(=O)c2ccc3c(c2)CCO3)c1 | 0 | - | 88.2 | 0 | 0
COc1ccc(CC(=O)Nc2nnc(C(C)C)s2)cc1 | 0 | 0 | 47 | 0 | 0
Cc1ccc(-c2ccccc2)n1-c1ccc(C(=O)O)cc1 | 0 | 0 | 0 | 0 | 0
O=C(CSc1ccc(-c2cccnc2)nn1)c1ccc([N+](=O)[O-])cc1 | 0 | 45 | 0 | 0 | 0
O=C(NC(=S)NC(CO)Cc1ccccc1)c1ccc(F)cc1 (configuration not stated) | 0 | 33 | - | 0 | -
COc1cccc(C(=O)NC2=NCCS2)c1OC | 0 | 40 | 0 | 0 | 0
CCn1c(C)cc(=S)c2ccccc21 | 0 | 40 | 0 | 0 | 0
c1ccc(SCCc2ccncc2)cc1 | 0 | 0 | 0 | 0 | 0
Cn1c(SCC(=O)Nc2ccc3nc(SCC(=O)N4CCCC4)sc3c2)nnc1-c1ccc(N)cc1 | 0 | 0 | 0 | 0 | 88.2
CN1C/C(=C\c2ccc(N3CCOCC3)cc2)C(=O)/C(=C/c2ccc(N3CCOCC3)cc2)C1 | + | 0 | 0 | 78 | 0
CCN(CCO)c1nc(SC)nc2c1sc1nc(-c3ccco3)c3c(c12)CCC3 | + | 0 | 0 | 85 | 0
